Inconclusive results are not listed. The source made the active and inactive calls. Calls come from the whole dose curve.
Test: qHTS assay to identify small molecule antagonists of the estrogen receptor alpha (ER-alpha) signaling pathway using the BG1 cell line (AID 743080);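 note: BG1 cells stimulated with 17beta-estradiol alongside compound; nearly all actives have a fitted effect of over 25% in size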
Settings: BG1Luc4E2 ERE-luciferase antagonist mode, luminescence; series mostly up to 70.3 µM
Text: National Center for Advancing Translational Sciences [NCATS]
NIH Chemical Genomics Center [NCGC]
U.S. Environmental Protection Agency [EPA]
National Institutes of Environmental Health Sciences [NIEHS]
National Toxicology Program [NTP]
U.S. Food and Drug Administration [FDA]
Estrogen receptor (ER), a nuclear hormone receptor, plays an important role in development, metabolic homeostasis and reproduction. Endocrine disrupting chemicals (EDCs) and their interactions with steroid hormone receptors like ER causes disruption of normal endocrine function. Therefore, it is important to understand the effect of environmental chemicals on the ER signaling pathway. To identify ER antagonists, BG1-Luc-4E2 cell line (provided by Dr. Michael Denison from University of California) has been used to screen the Tox21 10K compound library. BG1Luc4E2 cell line endogenously expresses full-length ER-alpha and is stably transfected with a plasmid containing four estrogen responsive elements (ERE) upstream of a luciferase reporter gene.
Tox21 Assay Protocol Summary:
BG1-Luc-4E2 cells were cultured in phenol red free assay medium containing 10% charcoal stripped FBS for 5 days before the assay was performed. The cells were dispensed at 4,000 cells/4 uL of assay medium per well into white wall/solid-bottom 1536-well plates using a Multidrop Combi (ThermoFisher Scientific, Waltham, MA) dispenser. The assay plates were incubated at a 37C and 5% CO2 for 24 h, and then 23 nL of compounds dissolved in DMSO, positive controls or DMSO only was transferred to the assay plate using a Pintool station (Kalypsys, San Diego, CA), followed by addition of 1 uL of 17beta-estradiol in assay medium using a Flying Reagent Dispenser (Aurora Discovery, San Diego, CA). After the plates were incubated at 37 C and 5% CO2 for 21.5 h, 1 uL of CellTiter-Fluor reagent (Promega, Madison, WI) of measuring cytotoxicity was added using Flying Reagent Dispenser (FRD) to each well. The assay plates were incubated at 37 C and 5% CO2 for additional 30 min and the fluorescence intensity was quantified by a ViewLux plate reader (PerkinElmer, Shelton, CT). For measuring luciferase reporter gene activity, 4 uL of ONE-Glo reagent (Promega) was added to each plate using an FRD and luminescence was quantified by a ViewLux plate reader after 30 min incubation at room temperature.

Compound | outcome
Cc1cc(C)cc([N+](=O)[O-])c1 | inactive
CCCCC(CC)COC(=O)c1ccccc1 (stereo not given) | inactive
CN=C(NC#N)NCCSCc1csc(N=C(N)N)n1 | inactive
O=c1[nH]c(=O)c2[nH]c(=O)[nH]c2[nH]1 | inactive
C[Si]1(C)N[Si](C)(C)N[Si](C)(C)N1 | inactive
O=P(O)(O)OCC(O)CO (stereo not given) | inactive
CCC(O)C(C)(C)C (stereo not given) | inactive
CCOC(=O)C(C)(C)C | inactive
CC(C)CCC(=O)CCC(C)C | inactive
CC(C)SCc1ccco1 | inactive
CCCOC(=O)CCCCC(=O)OCCC | inactive
CC(C)CCCC(C)CC=O (stereo not given) | inactive
CC(CC(=O)O)CC(C)(C)C (stereo not given) | inactive
C=CCOCC(CO)(COCC=C)COCC=C | inactive
O=CN1CCOCC1 | inactive
CCC(=O)c1ccc(O)cc1 | inactive
CC(=O)OC(C(=O)c1ccccc1)c1ccccc1 (stereo not given) | inactive
OC[C@@H](O)[C@H](O)[C@@H](O)[C@@H](O)CO | inactive
O=C(/C=C/c1ccccc1)NCCO | inactive
Cc1nc2ccccc2c(=O)o1 | inactive

Compound | outcome
CCC(C)N (stereo not given) | inactive
CCNC(=O)NCCCOc1cccc(CN2CCCCC2)c1 | inactive
CCN1CN(CC)CN(CC)C1 | inactive
COc1cc([N+](=O)[O-])ccc1N | inactive
CCCCCC(=O)OCC | inactive
Nc1ccnc(=O)[nH]1 | inactive
Nc1cc(Cl)cc(S(=O)(=O)O)c1O | inactive
CNC(=O)C(c1ccccc1)c1ccccc1 | inactive
CN(C)CCOCCN(C)CCO | inactive
C[C@H](CCC(=O)O)[C@H]1CC[C@H]2[C@@H]3[C@H](O)C[C@@H]4C[C@H](O)CC[C@]4(C)[C@H]3C[C@H](O)[C@]12C | inactive
CCCOCCOCCOCCO | inactive
CC(=O)Nc1ncc([N+](=O)[O-])s1 | inactive
Cc1cccc(C(=O)O)c1[N+](=O)[O-] | inactive
CCCCCCCCCCCCCC(=O)OC | inactive
COC(/C=C(\C)CCC=C(C)C)OC | inactive
CCS(=O)(=O)CCn1c([N+](=O)[O-])cnc1C | inactive
COCC(=O)Nc1c(I)c(C(=O)NCC(O)CO)c(I)c(C(=O)N(C)CC(O)CO)c1I (stereo not given) | inactive
Nc1ccc(S(=O)(=O)NC(=O)c2ccccc2)cc1 | inactive
CC(=O)c1ccc2c(c1)CCCC2 | inactive
CO[Si](CCCS)(OC)OC | inactive

From PubChem BioAssay (Tox21)
